Assay outcomes deposited in PubChem by National Center for Advancing Translational Sciences (NCATS).
VACV mCherry inh – inhibitors of vaccinia virus infection (mCherry reporter signal); Vaccinia virus mCherry reporter infection, fluorescence; Potency, µM (series often up to 36.5 µM), actives largely listed as inhibitors; actives 0.63% (n = 310,000); AID 720579; calls by dose curve; tested in A549 cells; further: nearly all actives have a fitted effect of over 35% in size
AMA1 RON2 block – disrupts binding of P. falciparum AMA1 to RON2. AID 720542. actives 0.2% (n = 360,000). AlphaScreen AMA1-biotinylated RON2 peptide binding. Potency, µM (titrated, usually from 58.2 µM), usual class: inhibitors; further: nearly all actives have a fitted effect of over 45% in size
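AMA1 (3D7) with his tag at 25 nM final met compounds first, then biotinylated RON2 peptide at 25 nM; detection used donor plus acceptor beads, 10 µg/mL apiece, read by AlphaScreen after 30 min at room temperature.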
Pf growth 48h – inhibits P. falciparum growth in the first generation, 48 h; P. falciparum luciferase growth in erythrocytes, 48 h; actives 5.9% (n = 310,000); AID 504832; Potency, µM (series often up to 28.7 µM), actives largely listed as inhibitors
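Read-out is firefly luciferase luminescence from an integrated reporter in P. falciparum, so falling signal marks reduced parasite growth. Infected erythrocytes were at 2% hematocrit and 0.1% parasitemia (final) in Albumax-supplemented RPMI 1640.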
Vaccinia Venus – inhibitors of vaccinia virus (Venus reporter) | Vaccinia virus Venus reporter expression, fluorescence | Potency, µM (highest dose often 36.5 µM), hits mostly inhibitors | actives 0.46% (n = 330,000); calls by dose curve; tested in A549 cells; further: nearly all actives have a fitted effect of over 30% in size
Pf growth 96h – P. falciparum growth inhibition at 96 hours. actives 6.9% (n = 320,000). P. falciparum luciferase reporter growth, 96 h. Potency, µM (titrated, usually from 28.7 µM), usual class: inhibitors
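P. falciparum expressing integrated firefly luciferase grown in erythrocytes (2% hematocrit, 0.05% parasitemia final) with compounds for 96 hours at 37 C, 5% CO2. Growth inhibition read as loss of luminescence after adding luciferase detection reagent.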
Hits are given with their value; 0 = inactive; ? = inconclusive; - = no result given; [ ] = another dose, or the depositor's remark. The list is not random: actives were taken first. Their share in the collection is about 8.7%. Unless noted, the call rests on the fitted dose curve; in most records, active means well fitted curve in the direction sought with a large enough effect; inconclusive means small, poorly fitted or top-dose-only effect, or another doubt; inactive means no such curve, though single readings can be large; an effect the other way counts as inactive or inconclusive.

SMILES	VACV mCherry inh	AMA1 RON2 block	Pf growth 48h	Vaccinia Venus	Pf growth 96h
COc1ccc(OC)c(NC(=O)c2cnc3n(c2=O)CCS3)c1	?	0	-	?	8.3µM
COc1ccc(CN2C(=O)C(O)(CC(=O)c3ccc4c(c3)OCO4)c3ccccc32)cc1OC (stereo not drawn)	-	0	-	-	5.9µM
Cn1c(SCC(=O)NCc2cccs2)nnc1-c1ccc(S(=O)(=O)N2CCCC2)cc1	-	0	?	-	8.28µM
C=CC[n+]1c(-c2ccccc2)csc1NC(C)(C)C	?	0	10µM	0	15µM
CCOC(=O)CCCCC(=O)c1[nH]c(=O)[nH]c1C[n+]1ccccc1	-	-	?	-	0
N#Cc1ccc(CSc2ccc(S(=O)(=O)N3CCCC3)cn2)cc1	-	0	0	-	0
Cc1ccc(C(OCC(O)CNCc2ccc(F)cc2)c2ccccc2)cc1 (stereo not drawn)	-	0	-	-	4.7µM
COc1cccc(C2C(=O)N(C3CCCCC3)CC(=O)N2CCc2ccc(OC)c(OC)c2)c1 (stereo not drawn)	0	-	-	0	-
O=C(O)CC(CNS(=O)(=O)c1ccccc1)c1ccccc1 (stereo not drawn)	0	0	0	0	10µM
O=C(CCN1N=C(c2ccccc2)CCC1=O)NCCc1ccc(Cl)cc1	0	-	-	0	-
CCOc1ccc(-n2c(SCC(=O)N3CCCc4ccccc43)nc3c([nH]c4ccccc43)c2=O)cc1	0	-	-	0	-
COC(=O)C1=C(c2ccc(F)cc2OCc2ccccc2)C[C@@H]2CC[C@H]1N2C(=O)NCCOc1ccc(OC)cc1	0	0	?	?	3.29µM
CN(C)c1ccc(NC(=O)CSc2nnc(-c3ccco3)c(-c3ccco3)n2)cc1	0	18µM	0	0	?
CCCSC1=C(C#N)C(c2ccccc2OCC)CC(=O)N1 (stereo not drawn)	-	0	?	-	5.2µM
CC(C)Cn1c(=O)c2ccccc2n2c(CCC(=O)Nc3cccc(Cl)c3)nnc12	0	-	-	0	-
Cn1c(/C(C#N)=C/c2ccc(C(F)(F)F)cc2)nc2ccccc21	0	-	-	0	-
COC(=O)c1[nH]c2cccc(Cl)c2c1NC(=O)CN(C)C1CCCCC1	-	0	?	0	8.3µM
Cc1ccc(C(=O)c2oc3ccccc3c2NC(=O)COc2ccccc2C)cc1	0	-	-	0	-
CC(Oc1ccc(Cl)cc1Cl)c1nc(-c2ccc(NC(=O)c3cccnc3)cc2)no1 (stereo not drawn)	-	0	3.3µM	?	0
Cc1ccc2c(c1)c(=O)c1c3n2CCN(C(=O)CCl)C3CC1 (stereo not drawn)	0	0	-	0	5.2µM
CCOc1ccc(C2NC(=O)c3c(COC)cc(C)nc3N2Cc2ccccc2)cc1OC (stereo not drawn)	0	-	-	0	-
Cc1cccc(NC(=O)CSc2nc(=O)n(Cc3ccccn3)c3c2CCC3)c1C	0	-	-	0	-
O=C(/C=C/c1ccccc1O)c1ccccc1	0	0	-	0	-
CC(C)N1CCC(N2CCN(Cc3ccc(-c4ccc(Cl)cc4)o3)CC2CCO)CC1 (stereo not drawn)	0	0	2.3µM	?	?
COc1ccc(C(=O)CC2(O)C(=O)N(CCc3ccccc3)c3ccc(Br)cc32)cc1OC (stereo not drawn)	0	-	-	0	-
SMILES	VACV mCherry inh	AMA1 RON2 block	Pf growth 48h	Vaccinia Venus	Pf growth 96h
CN(C)c1cc(-c2ccccc2)nc(-c2ccccc2)n1	0	0	0	0	0
Cc1oc(-c2ccccc2NC(=O)c2ccccn2)nc1CNC(=O)c1cccc(C#CC(C)(C)O)c1	0	-	-	0	-
COc1ccc(OC)c(CNc2ccc3c(c2)CCC3)c1	0	0	?	0	10µM
O=C(NCc1ccccc1)C(=O)NCC(c1ccco1)N1CCOCC1 (stereo not drawn)	0	0	0	0	0
O=C(COc1ccc(Br)cc1Br)Nc1ccc(S(=O)(=O)Nc2ncccn2)cc1	0	-	-	0	-
C=CCNc1nc(-c2ccccn2)nnc1-c1ccccc1	28µM	?	-	?	1.7µM
COc1ccc(N(C(=O)COc2c(C)cccc2C)S(=O)(=O)c2ccc(Cl)cc2)cc1	0	-	-	0	-
CC(C)N1CCC(N2CCN(Cc3ccc(-c4ccccc4Cl)o3)CC2CCO)CC1 (stereo not drawn)	0	0	0	0	0
Cc1cccc(OCCCCn2c(C3CC(=O)N(c4ccc(C)cc4C)C3)nc3ccccc32)c1 (stereo not drawn)	0	-	-	0	-
CCCCc1nnc(NC(=O)Cc2ccc(S(=O)(=O)N3CCOCC3)s2)s1	-	0	10µM	-	?
N#Cc1ccc(-c2cccnc2)nc1SCc1ccc(Cl)c(Cl)c1	-	0	9.3µM	-	?
O=C(COc1ccc2oc3c(c2c1)CCCC3)Nc1ccc(Br)cc1	0	-	-	0	-
N#Cc1ccccc1Cn1c(SCC(=O)Nc2ccc(F)cc2)nc2ccccc21	0	-	-	0	-
O=C(c1[nH]nc2c1CCc1ccccc1-2)N1CCN(Cc2ccc3c(c2)OCO3)CC1	?	0	8.3µM	0	?
CC(C)CCNC(=O)c1onc(CSc2ccncc2)c1C(=O)NCCC(C)C	0	0	0	0	0
COC(=O)C1=C(c2ccc(F)cc2OCc2ccccc2)C[C@@H]2CC[C@H]1N2C(=O)NCCN1CCOCC1	0	0	11.7µM	0	?
Cc1ccc(Cn2c(=O)c3cccnc3n(CC(=O)Nc3cc(Cl)ccc3C)c2=O)cc1	0	-	-	0	-
CCCCC1C2=C(CC(C)(C)CC2=O)OC2=C1C(=O)CC(C)(C)C2	0	0[2.32 µM]	?	0	12µM
CCOC(=O)N1CCc2c(sc(NCc3sccc3C)c2C(=O)Nc2ccccc2OCC)C1	0	-	-	0	-
O=C(CN1CCN(S(=O)(=O)c2cccc(Cl)c2)CC1)NCC1(N2CCOCC2)CCCCC1	-	0	10µM	-	?
Cc1cccc(OCC(=O)OCc2cc(=O)n3nc(C4CC4)sc3n2)c1	0	-	-	0	-
Cc1cc(C)nc(-n2nc(C)c3c2NC(=O)CC3c2cc(F)ccc2F)n1 (stereo not drawn)	0	-	-	0	-
O=C(Cn1nc(CNc2ccc(Cl)cc2)[n+]2c1CCCCC2)c1ccccc1	0	0	0.93µM	0	?
CCCC(=O)NC(=S)Nc1cccc(Cl)c1N1CCCCC1	-	0	7.4µM	-	8.3µM
COCCNC(=O)C1CCN(S(=O)(=O)c2ccc3c(c2)CCCN3C(C)=O)CC1	0	-	-	0	-
COC(=O)c1cnc(SC)nc1C	-	2.8µM	0	-	0
CCOc1ccc(N2C(=O)CC(=O)NC2=O)cc1	0	0	0	0	10µM
CCOc1cc(C2NCc3ccccc3-n3cccc32)ccc1OC (stereo not drawn)	-	0	?	-	0
